# Reference: PMC5540273 (PLoS ONE, 2017)
# Values joined by “and” are separate entries in the source; they are usually repeats but may differ in a detail not shown here. Identical values can stand only once. Like-named read-outs stand apart in the source and are kept apart here.
# What was measured:
# HPK1 = settings: concentration: 1 μM, replicates: in singlicate; n = 1
# HUNK = settings: concentration: 1 μM, replicates: in singlicate, n = 1
# ICK = settings: concentration: 1 μM, replicates: in singlicate, n = 1
# IGF1R = settings: concentration: 1 μM, replicates: in singlicate, n = 1
# IKK-alpha = system: T1, IKK-alpha; settings: concentration: 1 μM, replicates: in singlicate, n = 1
# T1 construct: gene CHUK
# IKK-beta = system: T2, IKK-beta; settings: concentration: 1 μM, replicates: in singlicate, n = 1
# T2 construct: gene IKBKB
# IKK-epsilon = system: T3, IKK-epsilon; settings: concentration: 1 μM, replicates: in singlicate, n = 1
# T3 construct: gene IKBKE
# INSRR = settings: concentration: 1 μM, replicates: in singlicate; n = 1
# INSR = settings: concentration: 1 μM, replicates: in singlicate, n = 1
# IRAK1 = settings: concentration: 1 μM, replicates: in singlicate, n = 1
# IRAK3 = settings: concentration: 1 μM, replicates: in singlicate; n = 1
# IRAK4 = settings: concentration: 1 μM, replicates: in singlicate, n = 1
# ITK = settings: concentration: 1 μM, replicates: in singlicate, n = 1
# [1] = system: JAK1(JH1domain-catalytic); settings: concentration: 1 μM, replicates: in singlicate, n = 1
# [2] = system: JAK1(JH2domain-pseudokinase); settings: concentration: 1 μM, replicates: in singlicate, n = 1
# [3] = system: JAK2(JH1domain-catalytic); settings: concentration: 1 μM, replicates: in singlicate, n = 1
# [4] = system: JAK3(JH1domain-catalytic); settings: concentration: 1 μM, replicates: in singlicate, n = 1
# JNK1 = system: T4, JNK1; settings: concentration: 1 μM, replicates: in singlicate, n = 1
# T4 construct: gene MAPK8
# JNK2 = system: T5, JNK2; settings: concentration: 1 μM, replicates: in singlicate, n = 1
# T5 construct: gene MAPK9
# JNK3 = system: T6, JNK3; settings: concentration: 1 μM, replicates: in singlicate, n = 1
# T6 construct: gene MAPK10
# 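Also: KINOMEscan kinase panel screen.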
smiles,measurement,setting,value
CN1c2ccc(NCc3ccc(F)cc3)cc2-c2c(cnn2C)S1(=O)=O,%Inh,HPK1,26%
same,%Inh,HUNK,52%
same,%Inh,ICK,0%
same,%Inh,IGF1R,0%
same,%Inh,IKK-alpha,0%
same,%Inh,IKK-beta,0%
same,%Inh,IKK-epsilon,0%
same,%Inh,INSRR,16%
same,%Inh,INSR,0%
same,%Inh,IRAK1,0%
same,%Inh,IRAK3,0%
same,%Inh,IRAK4,0%
same,%Inh,ITK,0%
same,%Inh,[1],0%
same,%Inh,[2],11%
same,%Inh,[3],1%
same,%Inh,[4],0%
same,%Inh,JNK1,0%
same,%Inh,JNK2,0%
same,%Inh,JNK3,0%
O=c1cc(N2CCOCC2)nc2n(Cc3cccc(Cl)c3Cl)c(C3CC3)nn12 [GSK2358994],%Inh,HPK1,14%
same,%Inh,HUNK,0%
same,%Inh,ICK,4%
same,%Inh,IGF1R,0%
same,%Inh,IKK-alpha,0%
same,%Inh,IKK-beta,0%
same,%Inh,IKK-epsilon,0%
same,%Inh,INSRR,0%
same,%Inh,INSR,0%
same,%Inh,IRAK1,0%
same,%Inh,IRAK3,0%
same,%Inh,IRAK4,0%
same,%Inh,ITK,4%
same,%Inh,[1],9%
same,%Inh,[2],3%
same,%Inh,[3],6%
same,%Inh,[4],0%
same,%Inh,JNK1,19%
same,%Inh,JNK2,0%
same,%Inh,JNK3,0%
NS(=O)(=O)c1cccc(-c2ccc3nccc(-c4cccc(S(N)(=O)=O)c4)c3c2)c1 [GW867253],%Inh,HPK1,0%
same,%Inh,HUNK,17%
same,%Inh,ICK,0%
same,%Inh,IGF1R,0%
same,%Inh,IKK-alpha,0%
same,%Inh,IKK-beta,0%
same,%Inh,IKK-epsilon,0%
same,%Inh,INSRR,6%
same,%Inh,INSR,0%
same,%Inh,IRAK1,12%
same,%Inh,IRAK3,0%
same,%Inh,IRAK4,0%
same,%Inh,ITK,0%
same,%Inh,[1],0%
same,%Inh,[2],38%
same,%Inh,[3],8%
same,%Inh,[4],0%
same,%Inh,JNK1,30%
same,%Inh,JNK2,5%
same,%Inh,JNK3,0%
CN1c2ccc(CNc3ccc(F)cc3)cc2-c2c(cnn2C)S1(=O)=O,%Inh,HPK1,17%
same,%Inh,HUNK,34%
same,%Inh,ICK,0%
same,%Inh,IGF1R,0%
same,%Inh,IKK-alpha,0%
same,%Inh,IKK-beta,0%
same,%Inh,IKK-epsilon,0%
same,%Inh,INSRR,0%
same,%Inh,INSR,0%
same,%Inh,IRAK1,0%
same,%Inh,IRAK3,0%
same,%Inh,IRAK4,0%
same,%Inh,ITK,0%
same,%Inh,[1],2%
same,%Inh,[2],20%
same,%Inh,[3],0%
same,%Inh,[4],0%
same,%Inh,JNK1,0%
same,%Inh,JNK2,0%
same,%Inh,JNK3,0%
CN(C(=O)c1ccc(-c2cc(-c3c[nH]nc3-c3ccccn3)ccn2)cc1)C1CCOCC1 [GW810083],%Inh,HPK1,30%
same,%Inh,HUNK,0%
same,%Inh,ICK,78%
same,%Inh,IGF1R,0%
same,%Inh,IKK-alpha,0%
same,%Inh,IKK-beta,0%
same,%Inh,IKK-epsilon,0%
same,%Inh,INSRR,0%
same,%Inh,INSR,0%
same,%Inh,IRAK1,0%
same,%Inh,IRAK3,0%
same,%Inh,IRAK4,0%
same,%Inh,ITK,5%
same,%Inh,[1],0%
same,%Inh,[2],0%
same,%Inh,[3],0%
same,%Inh,[4],0%
same,%Inh,JNK1,42%
same,%Inh,JNK2,45%
same,%Inh,JNK3,38%
O=C1Cc2cc(Nc3nc(NCc4cccc(S(=O)(=O)C(F)(F)F)c4)ncc3C(F)(F)F)ccc2N1,%Inh,HPK1,0%
same,%Inh,HUNK,8%
same,%Inh,ICK,0%
same,%Inh,IGF1R,0%
same,%Inh,IKK-alpha,20%
same,%Inh,IKK-beta,8%
same,%Inh,IKK-epsilon,0%
same,%Inh,INSRR,0%
same,%Inh,INSR,0%
same,%Inh,IRAK1,14%
same,%Inh,IRAK3,0%
same,%Inh,IRAK4,22%
same,%Inh,ITK,0%
same,%Inh,[1],28%
same,%Inh,[2],0%
same,%Inh,[3],7%
same,%Inh,[4],7%
same,%Inh,JNK1,9%
same,%Inh,JNK2,0%
same,%Inh,JNK3,0%
O=C(NCCNc1ccnc(Nc2ccc(F)cc2)n1)Nc1ccccc1F [GSK1379880],%Inh,HPK1,33%
same,%Inh,HUNK,0%
same,%Inh,ICK,0%
same,%Inh,IGF1R,0%
same,%Inh,IKK-alpha,0%
same,%Inh,IKK-beta,0%
same,%Inh,IKK-epsilon,0%
same,%Inh,INSRR,0%
same,%Inh,INSR,0%
same,%Inh,IRAK1,15%
same,%Inh,IRAK3,0%
same,%Inh,IRAK4,11%
same,%Inh,ITK,30%
same,%Inh,[1],23%
same,%Inh,[2],0%
same,%Inh,[3],11%
same,%Inh,[4],0%
same,%Inh,JNK1,32%
same,%Inh,JNK2,19%
same,%Inh,JNK3,11%
CC(C)(CN)c1nc(-c2ccc(Cl)c(O)c2)c(-c2ccncc2)[nH]1.O=C(O)C(F)(F)F [SB-477794],%Inh,HPK1,46%
same,%Inh,HUNK; 1 µM,0% and 16%
same,%Inh,ICK; 1 µM,23% and 0%
same,%Inh,IGF1R; 1 µM,0% and 9%
same,%Inh,IKK-alpha; 1 µM,64% and 34%
same,%Inh,IKK-beta; 1 µM,33% and 0%
same,%Inh,IKK-epsilon; 1 µM,10% and 6%
same,%Inh,INSRR,0%
same,%Inh,INSR; 1 µM,23% and 0%
same,%Inh,IRAK1; 1 µM,62% and 44%
same,%Inh,IRAK3,0%
same,%Inh,IRAK4; 1 µM,43% and 0%
same,%Inh,ITK; 1 µM,9% and 0%
same,%Inh,[1]; 1 µM,28% and 15%
same,%Inh,[2]; 1 µM,0% and 2%
same,%Inh,[3]; 1 µM,18% and 8%
same,%Inh,[4]; 1 µM,0% and 28%
same,%Inh,JNK1; 1 µM,41% and 32%
same,%Inh,JNK2; 1 µM,85% and 80%
same,%Inh,JNK3; 1 µM,93.6% and 92.8%
